# Measured values as given in PubChem BioAssay (Tox21).
# Results filed as inconclusive are left out. Unmarked numbers belong to inactive results. The source made the active and inactive calls. Calls follow the shape of the dose curve; as a rule, active = well fitted cell-killing curve with a large enough effect in the repeat runs; inconclusive = weak or mixed curves, or effect the other way; inactive = flat fitted curve, though single readings scatter.
# Assay: cAMP Responsive Elements (CRE) small molecule antagonists, cell-based qHTS assay: qHTS cell viability counter screen (AID 2060913); also: nearly all actives have a fitted effect of over 40% in size
# Details: CRE-bla HEK293T viability, CellTiter-Glo luminescence, 5 h; series mostly up to 92.4 µM; viability change, negative = cytotoxic: at the top concentration
# Method in brief: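 HEK293T CRE-bla, 2,000 cells/well, 18 h preincubation; cpd in DMSO + NKH477 0.25 uM final, 3 h 37 C/5% CO2; LiveBLAzer 2 h RT, then CellTiter-Glo 30 min RT, luminescence.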
# % is scaled to controls: 0 for no effect and ±100 for the full control effect; potency is read from the fitted curve at half-maximal effect.
SMILES,"viability change, negative = cytotoxic",Potency
O=P(O)(O)Oc1ccccc1,10.9%,
C[C@@H]1C[C@H]2[C@@H]3C[C@H](F)C4=CC(=O)C=C[C@]4(C)[C@@]3(F)[C@@H](O)C[C@]2(C)[C@@]1(O)C(=O)CO,3.65% [at 42.5 µM],
C[C@]1(Cn2ccnn2)[C@H](C(=O)O)N2C(=O)C[C@H]2S1(=O)=O,-13.2% [at 42.5 µM],
COc1ccc(C(=O)/C(Br)=C\C(=O)O)cc1,10.4%,
Cc1cccc(Cl)c1,1.44%,
O=C(NCCc1c[nH]c2ccccc12)c1cccnc1,7.12% [at 42.5 µM],
CN(C)CCN(C)CCN(C)C,3.24%,
CC(C)(Sc1cc(C(C)(C)C)c(O)c(C(C)(C)C)c1)Sc1cc(C(C)(C)C)c(O)c(C(C)(C)C)c1,-1.65% [at 42.5 µM],
C=C(C)CCCC(C)CCO (stereo not given),0.132%,
OC[C@H]1O[C@@H](O[C@H]2[C@H](O)[C@@H](O)[C@H](O)O[C@@H]2CO)[C@H](O)[C@@H](O)[C@H]1O,1.52%,
O=C(NO)c1ccccc1,-2.16%,
COc1ccc2nc(N)sc2c1,,inactive
CCCc1c(OCCCCc2nn[nH]n2)ccc(C(C)=O)c1O,,inactive
COc1ccc2nc(NC(=O)Nc3ccccc3)sc2c1,-8.66% [at 42.5 µM],
CC(C)(C)c1ccc(O)c(C(C)(C)C)c1,,48.6 µM (active)
O=C(Nc1cccc([N+](=O)[O-])c1)c1cc2ccccc2cc1O,-22.5%,
S=C1NC=NC2N=CNC12 (stereo not given),,3.06 µM (active)
CCCN1C[C@H](CSC)C[C@@H]2c3cccc4[nH]cc(c34)C[C@H]21,-1.86% [at 42.5 µM],
CC1=NN(c2cccc(S(=O)(=O)O)c2)C(=O)C1,1.63%,
CCC(=O)O[C@]1(C(=O)SCF)[C@H](C)C[C@H]2[C@@H]3C[C@H](F)C4=CC(=O)C=C[C@]4(C)[C@@]3(F)[C@@H](O)C[C@@]21C,-1.59% [at 42.5 µM],

SMILES,"viability change, negative = cytotoxic",Potency
Oc1ccc(C(c2ccc(O)cc2)C(Cl)(Cl)Cl)cc1,,inactive
CC1(C)CC(OC(=O)CCCCCCCCC(=O)OC2CC(C)(C)NC(C)(C)C2)CC(C)(C)N1,-1.62% [at 18.9 µM],
CN1CCN(CCC(=O)N2c3ccccc3Sc3ccc(C(F)(F)F)cc32)CC1,-12.1% [at 42.5 µM],
CCC(C)CCCC(C)(C)O (stereo not given),-0.14%,
CCCCC(=O)O[C@]1(C(=O)CO)CC[C@H]2[C@@H]3CCC4=CC(=O)CC[C@]4(C)[C@H]3[C@@H](O)C[C@@]21C,5.12% [at 42.5 µM],
CCN(CC)c1ccc(C(=C2C=CC(=[N+](CC)CC)C=C2)c2ccc(S(=O)(=O)O)cc2S(=O)(=O)[O-])cc1,,27.3 µM (active)
O=C1Nc2ccccc2C1=O,-15.1%,
CN1CCCN=C1/C=C/c1cccs1,16% [at 42.5 µM],
O=C(O)COc1ccc2ccccc2c1,10%,
CCCCCCCC(=O)N(C)C,4%,
O=C(O)CNC(=O)c1ccccc1,-0.485% [at 42.5 µM],
CCCCCCCCCCc1ccccc1,-0.592%,
COc1ccc(CCN2CCC(Nc3nc4ccccc4n3Cc3ccc(F)cc3)CC2)cc1,,35.1 µM (active)
CCCCC(CC)COC(=O)c1ccccc1C(=O)O (stereo not given),3.97%,
O=[N+]([O-])c1ccc(/C=N\O)o1,6.89% [at 42.5 µM],
CC/C=C\CCOC(=O)C(C)C,-6.04%,
O=[N+]([O-])c1ccc(O)cc1,,inactive
O=C(O)c1cc(Cl)cc(Cl)c1O,1.65%,
O=C(CCCl)NCc1ccccc1,-0.0546% [at 42.5 µM],
OCCOc1cccc(OCCO)c1,0.488%,
